Reference: PubChem BioAssay (NCATS)
Results filed as inconclusive are left out. A call without a number means that no potency is given here. Unmarked numbers belong to inactive results. Calls of active or inactive are those of the source. Unless noted, calls follow the shape of the dose curve; as a rule, active = well fitted curve in the direction sought with a large enough effect; inconclusive = small, poorly fitted or top-dose-only effect, or another doubt; inactive = no such curve, though single readings can be large; an effect the other way counts as inactive or inconclusive.

Legend:
[1] = qHTS for Inhibitors of Plasmodium falciparum (DD2) proliferation (AID 504314); also: potency is read from the fitted curve at half-maximal effect;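 as to activity, negative = inhibition: parasite DNA measured by SYBR Green fluorescence after red cell lysis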
Summary of the method: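 Erythrocytes infected with P. falciparum (0.3% parasitemia, 2.5% hematocrit final) were incubated with compounds for 72 h at 37C, 5% CO2. Parasite DNA was detected by SYBR Green I fluorescence after saponin/Triton lysis, normalized to artemisinin (0.29 uM) and DMSO controls.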

[2] = qHTS for Inhibitors of Plasmodium falciparum (GB4) proliferation (AID 504315); also: nearly all actives have a fitted effect of over 50% in size; also: potency is read from the fitted curve at half-maximal effect
Summary of the method: (§1)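 Erythrocytes infected with P. falciparum line (0.3% parasitemia, 2.5% hematocrit final) incubated with compounds 72 h at 37 °C, 5% CO2; SYBR Green lysis buffer added, fluorescence read next day. Normalized to 0.29 uM artemisinin and DMSO.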

[3] = qHTS for Inhibitors of Plasmodium falciparum (7G8) proliferation (AID 504316); also: nearly all actives have a fitted effect of over 65% in size; also: potency is read from the fitted curve at half-maximal effect
Summary of the method: as §1

[4] = qHTS for Inhibitors of Plasmodium falciparum (HB3) proliferation (AID 504318); also: nearly all actives have a fitted effect of over 60% in size; also: potency is read from the fitted curve at half-maximal effect
Summary of the method: as §1

[5] = qHTS for Inhibitors of Plasmodium falciparum (CP250) proliferation (AID 504320)
Summary of the method: as §1

[6] = biological target: Atrial natriuretic peptide receptor 1 (Homo sapiens) (UniProt P16066); assay: Natriuretic polypeptide receptor (hNpr1) antagonism - Pilot CMLD screen (AID 1347052; calls by dose curve;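 also: HEK293 cells with hNpr1 stimulated by hNppA peptide at 0.1 nM; cGMP level read as GloSensor luciferase luminescence after agonist stimulation; series mostly up to about 9.2 µM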)
Chain of Atrial natriuretic peptide receptor 1 (Homo sapiens) (P16066 whole entry, looked up): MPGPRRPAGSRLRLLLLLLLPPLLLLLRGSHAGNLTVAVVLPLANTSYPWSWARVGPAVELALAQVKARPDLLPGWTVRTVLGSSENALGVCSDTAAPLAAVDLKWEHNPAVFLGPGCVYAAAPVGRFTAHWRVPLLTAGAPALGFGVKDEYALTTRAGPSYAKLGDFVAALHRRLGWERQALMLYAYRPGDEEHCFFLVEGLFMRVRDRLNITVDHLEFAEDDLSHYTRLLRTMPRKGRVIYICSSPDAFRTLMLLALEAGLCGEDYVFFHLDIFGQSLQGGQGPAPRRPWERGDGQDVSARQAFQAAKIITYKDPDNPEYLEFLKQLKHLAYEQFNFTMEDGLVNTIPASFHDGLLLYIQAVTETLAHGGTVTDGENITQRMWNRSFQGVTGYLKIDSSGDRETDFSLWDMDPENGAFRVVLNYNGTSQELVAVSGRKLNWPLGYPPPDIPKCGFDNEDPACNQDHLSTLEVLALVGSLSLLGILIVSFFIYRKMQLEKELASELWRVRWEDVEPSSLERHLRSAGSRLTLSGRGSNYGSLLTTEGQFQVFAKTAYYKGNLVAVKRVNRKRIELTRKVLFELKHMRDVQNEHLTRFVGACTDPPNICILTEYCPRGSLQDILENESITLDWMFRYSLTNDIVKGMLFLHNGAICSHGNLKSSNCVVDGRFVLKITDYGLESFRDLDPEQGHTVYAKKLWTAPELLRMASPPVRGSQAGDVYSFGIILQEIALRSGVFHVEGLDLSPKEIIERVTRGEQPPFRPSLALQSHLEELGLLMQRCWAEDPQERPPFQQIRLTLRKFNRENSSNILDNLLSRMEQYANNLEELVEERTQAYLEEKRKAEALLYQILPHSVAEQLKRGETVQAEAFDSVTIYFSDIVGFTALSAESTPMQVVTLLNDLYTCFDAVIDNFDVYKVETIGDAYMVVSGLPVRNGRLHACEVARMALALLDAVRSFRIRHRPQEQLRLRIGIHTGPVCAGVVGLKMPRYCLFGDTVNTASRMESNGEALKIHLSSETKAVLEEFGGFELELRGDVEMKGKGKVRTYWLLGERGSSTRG

| Structure (SMILES) | Potency [1] | Potency [2] | Potency [3] | Potency [4] | Potency [5] | Potency [6] | activity, negative = inhibition [1] |
| --- | --- | --- | --- | --- | --- | --- | --- |
| CCOC(=O)CN1C(=O)NC(CCc2ccccc2)C(C(=O)OC)=C1C (configuration not stated) | inactive | inactive | inactive | inactive | inactive | inactive | – |
| C=CCN1c2ccccc2[C@]23C[C@@H](C(=O)OC)N(C(=O)c4cccs4)C2=NC(C(=O)OC)=C(C(=O)OC)[C@H]13 | inactive | inactive | inactive | inactive | inactive | inactive | – |
| COC(=O)CC=C1c2ccccc2[C@@H](NC(=O)OC)[C@@H]1C | inactive | inactive | inactive | inactive | inactive | inactive | – |
| COc1cc2c(cc1OC)[C@@H]1O[C@](CCCCN3C(=O)c4ccccc4C3=O)(C2)OC2=C1C(=O)c1ccccc1C2=O | 1.34 µM (active) | 1.51 µM (active) | 1.51 µM (active) | 1.51 µM (active) | inactive | inactive | – |
| C=CC1=C2C=C(C3CC3)N(CC3CC3)C=C2C(=O)C(C)(OC(=O)c2ccco2)C1=O (configuration not stated) | inactive | inactive | inactive | inactive | inactive | inactive | – |
| CN1c2ccccc2[C@@]2(O)C(=O)[C@@]1(C)[C@@H]1CCC=C[C@H]12 | inactive | inactive | inactive | inactive | inactive | inactive | – |
| C=CCOC(=O)N[C@H](C(C(=O)OC)=C(C)NCc1ccccc1)c1ccc2c(c1)OCO2 | inactive | inactive | inactive | inactive | inactive | inactive | – |
| CCN1C(=NCc2cc(OC)c(OC)c(OC)c2)N[C@@H](c2ccccc2)[C@H](C(=O)OC)[C@H]1C | inactive | inactive | inactive | inactive | inactive | inactive | – |
| O=C(Oc1ccccc1)[C@H]1O[C@H]1c1ccccc1 | inactive | inactive | inactive | inactive | inactive | inactive | – |
| COC(=O)N[C@@H](c1ccc(Br)cc1)C(C(=O)OC)C(=O)OC | inactive | inactive | inactive | inactive | inactive | inactive | – |
| Cc1cc(C)c2c(c1)CO[C@H]([C@H](O)CO)[C@H]2C=Cc1ccccc1 | inactive | inactive | inactive | inactive | inactive | inactive | – |
| CC1(OC(=O)C2CCCC2)C(=O)C=C2C=C(c3ccsc3)N(CCN3CCOCC3)C=C2C1=O (configuration not stated) | – | inactive | inactive | inactive | inactive | inactive | 1.21% [at 1.12 µM] |
| CC12C=C(C=CCCc3ccco3)C(C)(C1)C(CCc1ccco1)CC2=O (configuration not stated) | inactive | inactive | inactive | inactive | inactive | inactive | – |
| COC(=O)C(C(C)=O)[C@@H](NC(=O)NCc1ccccc1)c1ccccc1 (some centres not stated) | inactive | inactive | inactive | inactive | inactive | inactive | – |
| CCOC(=O)CN1C(=O)N[C@@H](c2cccc(C(F)(F)F)c2)[C@H](C(C)=O)[C@H]1C | inactive | inactive | inactive | inactive | inactive | inactive | – |
| CCN1C(=NCC(C)C)N[C@H](c2ccccc2)[C@H](C(=O)OC)[C@H]1C | inactive | inactive | inactive | inactive | inactive | inactive | – |
| C=CCN1C(=O)C2(CC(C)=C[C@@H](C)O2)c2c(Br)cccc21 (some centres not stated) | inactive | inactive | inactive | inactive | inactive | inactive | – |
